Hit rate of the full screen: of about 52,000 compounds, about 4,300 (8.3%) were called active. Cut-off read from the data, not from the text of the source: active = survival mostly below about 52% (no sharp cut-off); inactive = mostly above about 56%. What follows is part of a selection rich in actives, with near analogues and random picks from the rest.
Each molecule was assayed on DeltatarO mutant (assay: growth inhibition of S. aureus wild type versus tarO mutant, primary screen, teichoic acid synthesis inhibitors, RN4220, OD600 (AID 463173)). Conditions: OD600, 18 h, active compounds read low, screened at 18.75 µg/mL (by protocol).
In the case of `O=C(c1ccco1)N1CCN(c2c3c(nc4cc(-c5cccc(F)c5)nn24)CCCC3)CC1`, the survival is reported as 70% (inactive). With `Cc1ccc(CNC(=O)c2nc(SCc3ccc(C)cc3)ncc2Cl)cc1` the survival was 99% (inactive). For `CCCCN(C)C(=O)CN1C(=O)CCn2nc(-c3cn(C)c4ccccc34)cc21`, the survival was 117% (inactive). For `CCc1cccc(NC(c2nnc(-c3ccccc3)o2)c2ccc(F)cc2Cl)c1` (stereo unspecified), the survival was 83% (inactive). `COc1ccc2cc(CN(Cc3nnnn3Cc3ccccc3)C3CCCC3)c(=O)[nH]c2c1` was tested, and the survival was 96% (inactive). `O=C(NCc1cccnc1)C(=O)NCC(c1cccnc1)N1CCN(c2ccccc2)CC1` (stereo unspecified) was tested, and the survival was 53% (inactive). For `COc1ccccc1C(=O)N(Cc1nc(-c2cccc(C)c2)no1)C(C)C`, the survival was 62% (inactive). In the case of `Cc1ccc(NC(=O)CSc2nc3ccc(Br)cc3[nH]2)c(C)c1`, the survival is reported as 42% (active). For `Cc1cccc(-c2nc(SCCCOc3ccc(Cl)c(C)c3)n3[nH]c(=O)cc3n2)c1`, the survival was 72% (inactive). For `COc1cccc2cc(C(=O)NCCc3c(C)[nH]c4ccc(Br)cc34)c(=O)oc12`, the survival was 121% (inactive). With `COC(=O)C1=CNC=C(C(=O)OC)C1c1ccc(Cl)cc1` the survival was 88% (inactive). For `COc1ccc(C2=C(C)C(N3CCC(C(=O)NCc4ccc(C)o4)CC3)=NS2(=O)=O)cc1`, the survival was 74% (inactive). With `Cc1ccc(S(=O)(=O)Cn2nnnc2CN(Cc2ccco2)Cc2cccs2)cc1` the survival was 61% (inactive). In the case of `COC(=O)c1ccc(NC(=O)CSc2ccc(-c3cccs3)nn2)cc1`, the survival is reported as 85% (inactive). With `COc1ccc(NC(=O)C2=C(C)Nc3nc(SCc4ccccc4C)nn3C2c2ccc(Br)cc2)cc1` (stereo unspecified) the survival was 80% (inactive). In the case of `CCc1ccc(Nc2cc(C)nc3nc(Cc4ccc(Cl)cc4)nn23)cc1`, the survival is reported as 101% (inactive). `Cc1c(Cl)cccc1NC(=O)C(=O)NCCc1csc(-c2cccc(F)c2)n1` was tested, and the survival was 76% (inactive). `Cc1ccc(CNC(=O)CSCc2nc(-c3ccc(Cl)cc3)oc2C)cc1` was tested, and the survival was 66% (inactive). With `O=C(NCc1cccc(F)c1)C1CCN(c2nn3cc(-c4ccc(F)cc4)nc3s2)CC1` the survival was 87% (inactive). `O=C(Nc1ccc(Br)cc1)c1cc(-c2cccs2)nc2ccccc12` was tested, and the survival was 83% (inactive). With `CC(C)COc1cccc(C(=O)Nc2ccc(-c3nc4ncccc4o3)cc2)c1` the survival was 65% (inactive). With `CCCC(O)c1nc2ccccc2n1CCCCOc1ccc(OC)cc1` (stereo unspecified) the survival was 52% (inactive). In the case of `COC(=O)C1=C(C)NC2=C(C(=O)c3ccccc32)C1c1ccc(O)c(OC)c1` (stereo unspecified), the survival is reported as 85% (inactive). In the case of `CCN(Cc1ccccc1)C(=O)c1cc2c(=O)[nH]c3ccc(C)cc3c2s1`, the survival is reported as 49% (inactive). With `Cc1ccc(NC(=O)c2oc3ccc(S(=O)(=O)N4CCCCC4)cc3c2C)c(C)c1` the survival was 79% (inactive). With `CCOc1ccccc1C(=O)N1CCC(c2nc3ccccc3o2)CC1` the survival was 80% (inactive). In the case of `O=C(CCCn1c(=O)c2sccc2n(Cc2cccc(Cl)c2)c1=O)NCc1ccc2c(c1)OCO2`, the survival is reported as 64% (inactive). With `Cc1ccc(Cn2c(SCC(=O)NCc3ccccc3)nc3ccsc3c2=O)cc1` the survival was 92% (inactive). `COc1ccc(NC(=O)c2ccc3c(c2)N(Cc2cccc(Cl)c2)C(=O)c2ccccc2S3=O)cc1Cl` (stereo unspecified) was tested, and the survival was 112% (inactive). With `Cc1ccc(NC(=O)Cn2c(=O)c3ccccc3n3nncc23)cc1` the survival was 114% (inactive). For `O=C1CC(c2nnc(Cc3ccc(F)cc3Cl)o2)CN1c1ccccc1` (stereo unspecified), the survival was 133% (inactive). With `COc1ccc(/C=C/C(=O)N2CCC(c3nc4ccccc4o3)CC2)cc1OC` the survival was 86% (inactive). With `Cc1ccc(C)c(N(C)C(=O)CCNC(=O)Cn2cnc3ccccc3c2=O)c1` the survival was 69% (inactive). `COC(=O)c1scc(-c2ccc(C)cc2)c1S(=O)(=O)N1CCN(c2ccc(F)cc2)CC1` was tested, and the survival was -4% (active). In the case of `Cc1ccccc1NC(=O)c1ccccc1NC(=O)c1ccccc1Cl`, the survival is reported as 72% (inactive). For `Cc1noc(/C=C/c2ccccc2F)c1S(=O)(=O)N1CCC(C(=O)NCc2ccco2)CC1`, the survival was 107% (inactive). With `Cc1ccc(-c2cc(C(=O)Oc3ccccc3Cl)no2)cc1C` the survival was -1% (active). `CCOC(=O)c1ccc(NC(=O)CS(=O)(=O)Cc2nc(-c3ccc(C)cc3)oc2C)cc1` was tested, and the survival was 95% (inactive). `O=C(Nc1ccc(OC(F)(F)F)cc1)C(NS(=O)(=O)c1cccc2nsnc12)c1ccccc1` (stereo unspecified) was tested, and the survival was 56% (inactive). `COCCCN1C(=O)c2[nH]nc(-c3cc(C)ccc3O)c2C1c1ccc(F)cc1` (stereo unspecified) was tested, and the survival was 66% (inactive). `CCc1ccc(NCc2cc3ccc(OC)cc3n(CC(=O)Nc3c(C)cc(C)cc3C)c2=O)cc1` was tested, and the survival was 76% (inactive). With `COC(=O)CN1C(=O)CSc2ccc(S(=O)(=O)Nc3ccc(Cl)cc3C)cc21` the survival was 124% (inactive). `CCCCN1CC(c2nc3ccccc3n2CCCCOc2cc(C)cc(C)c2)CC1=O` (stereo unspecified) was tested, and the survival was 33% (active). `Cc1ccccc1NC(=O)c1sc2nc(-c3ccncc3)ccc2c1N` was tested, and the survival was 39% (inactive). For `O=C(Nc1ccc(S(=O)(=O)Nc2ncccn2)cc1)c1ccccc1Cl`, the survival was 81% (inactive). With `Cc1ccc(S(=O)(=O)N(CC(O)Cn2c3ccccc3c3ccccc32)c2cccc(C(N)=O)c2)cc1` (stereo unspecified) the survival was 38% (active). In the case of `CCCCn1c(CNC(=O)C23CC4CC(CC(C4)C2)C3)nnc1SCC(=O)Nc1ccc(C)cc1`, the survival is reported as 36% (active). With `Clc1ccc(CCNc2nc3cc(Cl)c(Cl)cc3n3cnnc23)cc1` the survival was 91% (inactive). In the case of `COCCN1C(=O)c2[nH]nc(-c3ccccc3O)c2C1c1ccc(Cl)c(Cl)c1` (stereo unspecified), the survival is reported as 3% (active). With `COc1ccc(Cl)cc1N(C)C(=O)c1ccc2c(=O)n3c(nc2c1)CCCCC3` the survival was 76% (inactive). With `Cc1ccc(C(=O)Nc2sc3c(c2C(=O)NCc2ccco2)CCC(C(C)(C)C)C3)cc1` (stereo unspecified) the survival was 64% (inactive). `COc1ccccc1C(=O)Nc1ccc(C(=O)OCc2cc(=O)n3nc(C4CC4)sc3n2)cc1` was tested, and the survival was 72% (inactive). In the case of `Cc1cccc(Cn2c(CN3CCCC(C)C3)nc3c2c(=O)n(C)c(=O)n3C)c1` (stereo unspecified), the survival is reported as 73% (inactive). In the case of `COC(=O)c1cc(NC(=O)CCc2c(C)nc3c4c(C)cc(C)nc4nn3c2C)cc(C(=O)OC)c1`, the survival is reported as 56% (active). With `Cc1cccc(Cc2c(C)nc3nc(SCc4cccc(F)c4)nn3c2C)c1` the survival was 78% (inactive). For `Oc1c(C(c2ccccc2)N2CCCC2)sc2nc(-c3ccco3)nn12` (stereo unspecified), the survival was 0% (active). In the case of `COc1ccc(-c2onc(C)c2C)cc1S(=O)(=O)N1CCc2ccccc21`, the survival is reported as 6% (active). In the case of `COc1ccc2oc(-c3ccc(C)c(NC(=O)CSc4ccc(Cl)cc4)c3)nc2c1`, the survival is reported as 51% (active). With `CC(=O)Nc1cc(NC(C)=O)cc(-c2nc3ccccc3[nH]2)c1` the survival was 83% (inactive). `Cn1c(=O)c2c(nc(SCC(=O)Nc3ccccc3F)n2Cc2ccc(Cl)cc2)n(C)c1=O` was tested, and the survival was 80% (inactive). In the case of `Cn1cccc1C(C(=O)NC1CCCCC1)N(C(=O)Cn1nnc2ccccc21)c1cnc2ccccc2c1` (stereo unspecified), the survival is reported as 112% (inactive).

From PubChem BioAssay AID463173 (ICCB-Longwood Screening Facility, Harvard Medical School, 2010)
